Reference: ChEMBL document CHEMBL1961873, “Compounds: GSK PKIS; Assays: Nanosyn kinase panel” (2012)

Assays:
[1] = target: Sphingosine kinase 1 (Homo sapiens) (UniProt Q9NYA1); conditions: at 1 µM;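 note: mean SPHK1 inhibition value reported from the GSK PKIS kinase panel screen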
[2] = target: T1, Sphingosine kinase 2 (Homo sapiens) (UniProt Q9NRA0); conditions: at 0.1 µM
T1 sequence (whole entry): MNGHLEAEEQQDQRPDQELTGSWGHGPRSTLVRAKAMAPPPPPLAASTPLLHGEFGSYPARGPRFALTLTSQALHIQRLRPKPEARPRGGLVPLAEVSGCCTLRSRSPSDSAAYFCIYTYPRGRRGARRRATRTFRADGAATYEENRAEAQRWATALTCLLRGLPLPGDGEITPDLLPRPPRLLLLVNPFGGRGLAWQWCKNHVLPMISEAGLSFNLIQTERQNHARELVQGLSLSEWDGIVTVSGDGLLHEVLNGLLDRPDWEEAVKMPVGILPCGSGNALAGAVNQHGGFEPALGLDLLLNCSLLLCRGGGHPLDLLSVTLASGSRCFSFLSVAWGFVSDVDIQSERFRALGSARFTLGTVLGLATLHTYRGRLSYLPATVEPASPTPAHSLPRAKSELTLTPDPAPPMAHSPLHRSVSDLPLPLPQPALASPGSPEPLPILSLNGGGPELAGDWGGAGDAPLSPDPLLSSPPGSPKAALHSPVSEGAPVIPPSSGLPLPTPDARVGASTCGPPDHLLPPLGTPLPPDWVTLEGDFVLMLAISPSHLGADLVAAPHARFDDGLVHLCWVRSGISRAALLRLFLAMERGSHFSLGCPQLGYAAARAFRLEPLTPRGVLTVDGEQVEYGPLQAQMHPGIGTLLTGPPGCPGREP

[3] = target: T1, Sphingosine kinase 2 (Homo sapiens); conditions: at 1 µM
[4] = target: Casein kinase II subunit alpha (Homo sapiens) (UniProt P68400); conditions: at 0.1 µM
[5] = target: Casein kinase II subunit alpha (Homo sapiens) (UniProt P68400); conditions: at 1 µM
[6] = target: T2, Inhibitor of nuclear factor kappa-B kinase subunit alpha (Homo sapiens) (UniProt O15111); conditions: at 0.1 µM
T2 sequence (whole entry): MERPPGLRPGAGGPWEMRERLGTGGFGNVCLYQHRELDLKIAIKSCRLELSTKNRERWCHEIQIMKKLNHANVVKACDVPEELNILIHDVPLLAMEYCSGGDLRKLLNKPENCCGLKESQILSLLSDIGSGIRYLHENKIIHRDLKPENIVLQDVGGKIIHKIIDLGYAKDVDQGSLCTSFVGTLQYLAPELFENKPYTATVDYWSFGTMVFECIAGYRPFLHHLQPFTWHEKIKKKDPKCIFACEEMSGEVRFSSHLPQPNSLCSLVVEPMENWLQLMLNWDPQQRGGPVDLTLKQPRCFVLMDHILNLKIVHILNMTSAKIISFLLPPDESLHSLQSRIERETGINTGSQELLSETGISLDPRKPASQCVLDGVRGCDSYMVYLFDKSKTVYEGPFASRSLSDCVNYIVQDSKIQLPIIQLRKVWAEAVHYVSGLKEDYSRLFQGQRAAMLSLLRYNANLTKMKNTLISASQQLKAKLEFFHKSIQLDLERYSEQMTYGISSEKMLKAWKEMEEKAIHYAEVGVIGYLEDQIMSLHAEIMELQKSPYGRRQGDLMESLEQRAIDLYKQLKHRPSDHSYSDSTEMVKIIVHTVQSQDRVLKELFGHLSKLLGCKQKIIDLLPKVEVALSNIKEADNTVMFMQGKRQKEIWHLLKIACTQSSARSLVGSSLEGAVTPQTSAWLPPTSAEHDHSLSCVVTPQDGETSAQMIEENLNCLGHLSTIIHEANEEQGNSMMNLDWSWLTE

[7] = target: T2, Inhibitor of nuclear factor kappa-B kinase subunit alpha (Homo sapiens); conditions: at 1 µM
[8] = target: T3, Inhibitor of nuclear factor kappa-B kinase subunit beta (Homo sapiens) (UniProt O14920); conditions: at 0.1 µM
T3 sequence (whole entry): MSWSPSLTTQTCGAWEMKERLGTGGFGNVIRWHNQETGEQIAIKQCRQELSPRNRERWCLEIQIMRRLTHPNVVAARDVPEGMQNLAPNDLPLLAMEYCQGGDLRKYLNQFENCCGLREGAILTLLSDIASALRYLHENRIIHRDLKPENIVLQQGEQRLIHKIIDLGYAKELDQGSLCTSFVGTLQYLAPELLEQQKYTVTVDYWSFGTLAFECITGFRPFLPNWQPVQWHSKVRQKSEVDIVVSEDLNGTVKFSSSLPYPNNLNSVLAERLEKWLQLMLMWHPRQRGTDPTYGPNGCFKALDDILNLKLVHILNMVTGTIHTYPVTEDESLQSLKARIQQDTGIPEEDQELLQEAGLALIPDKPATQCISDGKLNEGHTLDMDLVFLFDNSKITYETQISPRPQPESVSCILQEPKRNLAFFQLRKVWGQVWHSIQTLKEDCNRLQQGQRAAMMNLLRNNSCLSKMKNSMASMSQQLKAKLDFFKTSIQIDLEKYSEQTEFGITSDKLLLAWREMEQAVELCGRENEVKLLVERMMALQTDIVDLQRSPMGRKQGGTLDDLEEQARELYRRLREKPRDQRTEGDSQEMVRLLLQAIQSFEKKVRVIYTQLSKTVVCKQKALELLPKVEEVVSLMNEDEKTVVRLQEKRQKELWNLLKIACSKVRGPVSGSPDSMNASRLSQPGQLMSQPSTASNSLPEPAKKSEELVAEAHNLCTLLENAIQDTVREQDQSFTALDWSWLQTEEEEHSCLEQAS

[9] = target: T3, Inhibitor of nuclear factor kappa-B kinase subunit beta (Homo sapiens); conditions: at 1 µM
[10] = target: T4, Inhibitor of nuclear factor kappa-B kinase subunit epsilon (Homo sapiens) (UniProt Q14164); conditions: at 0.1 µM
T4 sequence (whole entry): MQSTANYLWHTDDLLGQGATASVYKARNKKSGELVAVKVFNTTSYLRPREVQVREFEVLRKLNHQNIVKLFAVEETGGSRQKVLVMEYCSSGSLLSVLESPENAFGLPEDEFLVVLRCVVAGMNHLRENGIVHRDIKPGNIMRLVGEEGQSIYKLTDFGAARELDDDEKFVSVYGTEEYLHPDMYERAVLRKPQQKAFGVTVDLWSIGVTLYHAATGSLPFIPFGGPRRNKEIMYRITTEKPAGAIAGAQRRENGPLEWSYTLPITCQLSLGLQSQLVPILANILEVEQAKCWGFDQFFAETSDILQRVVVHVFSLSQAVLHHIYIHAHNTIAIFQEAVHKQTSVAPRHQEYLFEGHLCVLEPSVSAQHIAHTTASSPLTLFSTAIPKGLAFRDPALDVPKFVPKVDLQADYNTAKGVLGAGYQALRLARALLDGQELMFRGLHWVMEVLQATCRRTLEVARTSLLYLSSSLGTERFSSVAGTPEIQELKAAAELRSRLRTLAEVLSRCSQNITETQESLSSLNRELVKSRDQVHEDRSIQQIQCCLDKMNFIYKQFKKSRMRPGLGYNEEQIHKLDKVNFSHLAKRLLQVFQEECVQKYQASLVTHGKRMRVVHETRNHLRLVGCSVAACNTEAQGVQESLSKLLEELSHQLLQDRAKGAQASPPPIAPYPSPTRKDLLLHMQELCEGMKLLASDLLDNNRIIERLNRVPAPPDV

[11] = target: T4, Inhibitor of nuclear factor kappa-B kinase subunit epsilon (Homo sapiens); conditions: at 1 µM
[12] = target: T5, Serine/threonine-protein kinase Nek1 (Homo sapiens) (UniProt Q96PY6); conditions: at 0.1 µM
T5 sequence (whole entry): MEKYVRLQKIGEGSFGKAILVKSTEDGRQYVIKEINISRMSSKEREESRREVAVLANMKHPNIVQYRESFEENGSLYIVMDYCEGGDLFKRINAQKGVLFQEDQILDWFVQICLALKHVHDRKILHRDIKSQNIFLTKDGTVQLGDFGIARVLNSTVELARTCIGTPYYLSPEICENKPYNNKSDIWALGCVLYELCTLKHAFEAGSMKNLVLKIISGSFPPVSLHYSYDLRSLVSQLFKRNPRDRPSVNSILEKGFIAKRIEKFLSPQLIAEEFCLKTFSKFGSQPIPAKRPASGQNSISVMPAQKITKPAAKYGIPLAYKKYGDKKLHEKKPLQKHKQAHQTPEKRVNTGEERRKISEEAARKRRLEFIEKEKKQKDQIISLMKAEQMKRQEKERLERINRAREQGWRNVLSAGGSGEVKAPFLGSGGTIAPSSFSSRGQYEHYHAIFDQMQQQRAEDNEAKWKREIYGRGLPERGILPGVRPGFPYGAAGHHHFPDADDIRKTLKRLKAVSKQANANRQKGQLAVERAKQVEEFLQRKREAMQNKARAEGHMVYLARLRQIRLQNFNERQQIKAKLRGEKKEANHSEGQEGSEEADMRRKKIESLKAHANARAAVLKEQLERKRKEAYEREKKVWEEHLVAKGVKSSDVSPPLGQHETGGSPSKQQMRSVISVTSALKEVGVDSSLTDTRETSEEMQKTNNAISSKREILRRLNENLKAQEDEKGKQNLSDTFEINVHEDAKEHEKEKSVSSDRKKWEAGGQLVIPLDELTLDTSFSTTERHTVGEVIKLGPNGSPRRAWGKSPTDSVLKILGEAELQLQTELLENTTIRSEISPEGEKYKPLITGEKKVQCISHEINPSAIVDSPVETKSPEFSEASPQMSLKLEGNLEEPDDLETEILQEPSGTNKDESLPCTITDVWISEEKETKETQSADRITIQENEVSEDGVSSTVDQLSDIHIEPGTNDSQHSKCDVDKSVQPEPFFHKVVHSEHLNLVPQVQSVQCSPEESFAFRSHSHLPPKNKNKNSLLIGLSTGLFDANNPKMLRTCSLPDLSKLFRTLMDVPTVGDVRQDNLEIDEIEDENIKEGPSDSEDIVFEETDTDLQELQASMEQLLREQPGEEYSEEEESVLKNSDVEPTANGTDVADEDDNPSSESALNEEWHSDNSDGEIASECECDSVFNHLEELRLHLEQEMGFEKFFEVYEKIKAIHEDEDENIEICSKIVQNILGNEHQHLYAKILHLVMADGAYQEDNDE

[13] = target: T5, Serine/threonine-protein kinase Nek1 (Homo sapiens); conditions: at 1 µM
[14] = target: T6, Serine/threonine-protein kinase Nek2 (Homo sapiens) (UniProt P51955); conditions: at 0.1 µM
T6 sequence (whole entry): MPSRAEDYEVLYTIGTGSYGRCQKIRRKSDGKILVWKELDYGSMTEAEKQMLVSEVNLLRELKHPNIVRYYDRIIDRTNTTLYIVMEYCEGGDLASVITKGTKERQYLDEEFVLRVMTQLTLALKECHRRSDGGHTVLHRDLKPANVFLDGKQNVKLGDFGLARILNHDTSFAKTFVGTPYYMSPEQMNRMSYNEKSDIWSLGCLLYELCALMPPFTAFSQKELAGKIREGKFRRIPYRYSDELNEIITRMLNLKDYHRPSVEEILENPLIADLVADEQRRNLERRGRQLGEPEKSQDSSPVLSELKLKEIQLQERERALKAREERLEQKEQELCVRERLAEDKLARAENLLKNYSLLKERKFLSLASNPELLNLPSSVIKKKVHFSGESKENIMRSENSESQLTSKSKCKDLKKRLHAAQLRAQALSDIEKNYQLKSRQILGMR

[15] = target: T6, Serine/threonine-protein kinase Nek2 (Homo sapiens); conditions: at 1 µM
[16] = target: Serine/threonine-protein kinase Nek6 (Homo sapiens) (UniProt Q9HC98); conditions: at 0.1 µM
[17] = target: Serine/threonine-protein kinase Nek6 (Homo sapiens) (UniProt Q9HC98); conditions: at 1 µM
[18] = target: Serine/threonine-protein kinase Nek7 (Homo sapiens) (UniProt Q8TDX7); conditions: at 0.1 µM
[19] = target: Serine/threonine-protein kinase Nek7 (Homo sapiens) (UniProt Q8TDX7); conditions: at 1 µM
[20] = target: T7, Serine/threonine-protein kinase Nek9 (Homo sapiens) (UniProt Q8TD19); conditions: at 0.1 µM;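 note: reported value is the mean percent inhibition of NEK9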
T7 sequence (whole entry): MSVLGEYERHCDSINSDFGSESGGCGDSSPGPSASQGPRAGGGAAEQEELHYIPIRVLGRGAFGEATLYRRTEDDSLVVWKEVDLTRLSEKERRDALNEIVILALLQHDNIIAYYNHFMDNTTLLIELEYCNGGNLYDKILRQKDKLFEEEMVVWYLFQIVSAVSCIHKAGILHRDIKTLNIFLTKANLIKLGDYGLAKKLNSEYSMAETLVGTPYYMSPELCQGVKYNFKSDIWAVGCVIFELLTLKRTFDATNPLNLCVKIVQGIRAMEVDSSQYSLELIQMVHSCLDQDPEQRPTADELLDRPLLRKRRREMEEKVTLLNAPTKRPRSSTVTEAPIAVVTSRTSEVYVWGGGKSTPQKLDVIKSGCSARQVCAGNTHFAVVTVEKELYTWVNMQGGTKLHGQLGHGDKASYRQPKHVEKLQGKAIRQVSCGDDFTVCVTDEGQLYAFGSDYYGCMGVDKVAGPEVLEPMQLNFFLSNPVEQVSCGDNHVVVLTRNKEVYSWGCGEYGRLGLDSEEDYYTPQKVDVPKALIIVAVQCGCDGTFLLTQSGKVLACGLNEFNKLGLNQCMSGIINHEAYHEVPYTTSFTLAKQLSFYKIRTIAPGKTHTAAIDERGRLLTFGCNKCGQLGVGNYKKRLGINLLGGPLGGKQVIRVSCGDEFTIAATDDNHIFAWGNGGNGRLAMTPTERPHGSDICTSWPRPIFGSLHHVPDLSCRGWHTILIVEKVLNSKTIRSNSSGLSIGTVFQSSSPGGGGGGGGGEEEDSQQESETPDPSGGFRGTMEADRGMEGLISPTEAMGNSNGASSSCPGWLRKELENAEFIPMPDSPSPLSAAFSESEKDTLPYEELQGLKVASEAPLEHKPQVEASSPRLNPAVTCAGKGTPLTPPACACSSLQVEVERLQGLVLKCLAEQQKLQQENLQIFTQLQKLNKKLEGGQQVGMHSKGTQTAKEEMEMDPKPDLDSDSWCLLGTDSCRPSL

Serine/threonine-protein kinase Nek7 (Homo sapiens), sequence (Q8TDX7 whole entry, looked up): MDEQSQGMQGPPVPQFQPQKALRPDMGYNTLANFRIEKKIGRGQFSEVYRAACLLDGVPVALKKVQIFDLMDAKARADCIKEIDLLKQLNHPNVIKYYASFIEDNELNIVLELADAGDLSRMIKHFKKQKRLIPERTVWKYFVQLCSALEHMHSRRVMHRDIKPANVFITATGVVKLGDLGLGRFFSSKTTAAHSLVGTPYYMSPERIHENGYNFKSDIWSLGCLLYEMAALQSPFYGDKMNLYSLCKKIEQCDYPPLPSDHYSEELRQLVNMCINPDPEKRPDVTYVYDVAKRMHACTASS
Serine/threonine-protein kinase Nek6 (Homo sapiens), sequence (Q9HC98 whole entry): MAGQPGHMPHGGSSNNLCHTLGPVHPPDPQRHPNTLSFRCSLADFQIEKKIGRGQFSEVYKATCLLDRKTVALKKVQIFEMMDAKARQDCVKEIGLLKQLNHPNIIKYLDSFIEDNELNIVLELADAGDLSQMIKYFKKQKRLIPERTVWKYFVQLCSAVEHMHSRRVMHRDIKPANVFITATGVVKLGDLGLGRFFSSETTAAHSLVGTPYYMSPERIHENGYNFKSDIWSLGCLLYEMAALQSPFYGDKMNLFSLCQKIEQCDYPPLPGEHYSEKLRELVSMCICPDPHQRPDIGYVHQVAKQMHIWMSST
Casein kinase II subunit alpha (Homo sapiens), sequence (P68400 whole entry, looked up): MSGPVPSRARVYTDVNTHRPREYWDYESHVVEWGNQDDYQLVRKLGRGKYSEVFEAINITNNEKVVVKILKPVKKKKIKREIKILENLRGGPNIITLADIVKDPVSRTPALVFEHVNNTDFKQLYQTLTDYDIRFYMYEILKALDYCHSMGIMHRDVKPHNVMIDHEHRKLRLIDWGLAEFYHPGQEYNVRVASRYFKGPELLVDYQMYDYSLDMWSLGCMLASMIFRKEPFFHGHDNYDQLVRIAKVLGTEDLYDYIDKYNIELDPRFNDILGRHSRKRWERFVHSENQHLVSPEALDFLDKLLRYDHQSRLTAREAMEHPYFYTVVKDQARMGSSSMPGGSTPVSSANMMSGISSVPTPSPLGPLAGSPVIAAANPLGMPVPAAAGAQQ
Sphingosine kinase 1 (Homo sapiens), sequence (Q9NYA1 whole entry): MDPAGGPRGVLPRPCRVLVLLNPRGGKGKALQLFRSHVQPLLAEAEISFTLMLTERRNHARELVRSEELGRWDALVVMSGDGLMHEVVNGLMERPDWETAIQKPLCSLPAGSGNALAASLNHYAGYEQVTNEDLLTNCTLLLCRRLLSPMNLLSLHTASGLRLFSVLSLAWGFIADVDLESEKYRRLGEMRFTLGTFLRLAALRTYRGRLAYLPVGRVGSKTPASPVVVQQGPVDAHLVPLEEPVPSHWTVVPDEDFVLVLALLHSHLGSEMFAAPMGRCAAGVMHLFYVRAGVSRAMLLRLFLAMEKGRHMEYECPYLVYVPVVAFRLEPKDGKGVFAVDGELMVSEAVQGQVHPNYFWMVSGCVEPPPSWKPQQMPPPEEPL

For COc1ccc(-c2ccc3c(NC(=O)C4CC4)n[nH]c3n2)cc1, the inhibition [1] was -0.43%, the inhibition [2] was -0.3% and the inhibition [3] was 1.99%. For the same molecule, the inhibition [4] was 3.46%, the inhibition [5] was 8.9% and the inhibition [6] was 9.58%. The inhibition [7] was 7.37%, the inhibition [8] was 4.51% and the inhibition [9] was 4.44%. The inhibition [10] was 6.37%, the inhibition [11] was -8.46% and the inhibition [12] was 0.44%. The inhibition [13] was 2.1%, the inhibition [14] was 1.84% and the inhibition [15] was 1.4%. It also gave an inhibition [16] of 2.4%, an inhibition [17] of 3.26% and an inhibition [18] of 2.52%. For the same molecule, the inhibition [19] was 1.09% and the inhibition [20] was 4%.
